Screens: PubChem, several laboratories
Shn3 inh set2: Schnurri-3 reporter inhibition in Clone20 osteoblasts; Clone20 osteoblast Shn3 3'UTR firefly luciferase, 24 h; inhibition, % at 12.5 µM; hit rate 0.52% among 360,000; AID 588674;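 active = mean inhibition of at least 75% with every replicate also reaching 75%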;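 also: 0% = median of neutral control wells and 100% = pilot-screen positive control compound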
Peg3 prom inh-1: inhibitors of Peg3 promoter; HeLa PEG-Prom luciferase reporter, luminescence, overnight; inhibition, % at 20 µM; hit rate 1.7% among 360,000; AID 588405;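 active = inhibition of at least 50% at 20 µM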
KKLEB tox: reduces viability of KKLEB cystic fibrosis airway cells. hit rate 0.36% among 360,000. activity change (cytotoxicity), % at 5 µM. KKLEB CF airway cells viability, ATPlite luminescence, overnight; hits give low values; cells stimulated with P. aeruginosa culture filtrate;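 active = corrected activity change at or below -50% at 5 µM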
CF NFkB inh: cystic fibrosis NF-kB activation inhibition | AID 588850 | hit rate 0.86% among 360,000 | inhibition, % at 5 µM | KKLEB NF-kB-GFP reporter, PAF-induced, GFP fluorescence overnight;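 active = at least 50% inhibition at 5 µM, scaled per plate between neutral and stimulator controls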;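 also: PAF is a Pseudomonas aeruginosa culture filtrate used as stimulus; plate controls were PAF-stimulated DMSO wells for no effect and unstimulated DMSO wells for full effect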
HIF-2a block: inhibitors of HIF-2a; 786-0 RCC cells HIF-2a reporter, luciferase luminescence, overnight; inhibition, % at 18.8 µM; hit rate 0.72% among 360,000; AID 624352;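 active = inhibition of the luminescence signal of 40% or more relative to plate controls, in a single-dose primary screen at 18.75 µM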
TRPM1 prom inh: MITF TRPM1 promoter inhibition in SK-MEL-5 cells; SK-MEL-5 TRPM1 promoter luciferase, 24 h; inhibition, % at 12.5 µM; hit rate 0.83% among 330,000; AID 488899;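 active = mean inhibition across replicates of 60% or more, whatever share of single replicates reaches that level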
Peg3 prom inh-2: confirmation of Peg3 promoter inhibitors; shares compounds with Peg3 prom inh-1; HeLa PEG-Prom luciferase reporter, luminescence, overnight; inhibition, % at 20 µM; hit rate 84% among 1,300;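 active = at 20 µM dose, 40% or more inhibition averaged across four replicates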
Numbers without * were called inactive; . = no result shown. Sampled rows, rich in hits. Any-hit rate of the full collection: about 2.8%.

SMILES	Shn3 inh set2	Peg3 prom inh-1	KKLEB tox	CF NFkB inh	HIF-2a block	TRPM1 prom inh	Peg3 prom inh-2
COc1cc(C(=O)Nc2ccc3oc(-c4cccnc4)nc3c2)cc(OC)c1OC	14	52*	-11	6	8	-5	43*
CC(C)N1CCc2c(sc(NC(=O)Cc3ccccc3)c2C(N)=O)C1	-20	11	-1	-19	-17	.	.
O=C(N/N=C/c1ccccc1Cl)c1n[nH]c2c1CCCC2	54	78*	-21	15	-17	67*	16
Fc1cc2[nH]c(=S)[nH]c2c(Br)c1N1CCSCC1	-67	-51	-5	-4	-111	4	.
O=Cc1cn(-c2ccccc2)nc1-c1ccccc1	-35	-72	-15	6	-156	-42	.
CC1(C)CC(NCCN2CCN(C3=CC(=C(C#N)C#N)CC(C)(C)C3)CC2)=CC(=C(C#N)C#N)C1	-2	50*	-9	9	9	0	44*
COC(=O)[C@H](Cc1ccccc1)NC(=O)N1CCN(c2ccc(F)cc2)CC1	9	7	8	9	16	-23	.
CN(C)C(CNC(=O)c1ccc(S(=O)(=O)Nc2ccccc2F)cc1)c1ccco1 (stereo not drawn)	-25	-7	2	-16	3	0	.
COc1ccc(-n2c(O)c(/C=N/Nc3nc(C)cc(C)n3)c3ccccc3c2=O)cc1OC	91*	56*	-5	20	23	40	45*
CCCCC(=O)NNC(=O)N1c2ccccc2Sc2ccccc21	5	10	14	-12	10	0	.
Cc1oncc1C(=O)N1CCCC(CO)(Cc2ccc(F)cc2F)C1 (stereo not drawn)	-29	-47	5	5	-68	-22	.
COc1cc(/C=C/c2ccc3cccc(O)c3n2)c(Br)cc1O	-10	98*	-10	-6	-141	1	92*
CC(=O)c1sc(N/N=C2\CC3CCC2(C)C3(C)C)nc1C (stereo not drawn)	9	-6	-5	22	-26	-1	.
Cc1sc2ncnc(SCC(=O)N3c4ccccc4Sc4ccc(Cl)cc43)c2c1C	17	9	-5	16	27	-4	.
COc1ccc(NC(=O)Nc2nc(C(N)C3CCCCC3)cs2)cc1 (stereo not drawn)	-36	54*	-8	10	-2	.	71*
Cn1c2ccccc2c2ccc3c(c21)C(=O)C=CC3=O	94*	104*	-12	33	-12	89*	101*
COc1ccc(C(C(=O)NCc2ccccc2)N(Cc2ccco2)C(=O)c2snc(C(N)=O)c2N)cc1 (stereo not drawn)	15	46	12	30	14	.	.
COc1ccc(-c2cc(C(=O)N(C)Cc3ccccc3F)c3ccccc3n2)cc1OC	13	61*	-20	19	3	5	60*
CN(C(=O)c1cccc(S(=O)(=O)N2CCCC2)c1)C1CCCCC1	5	-2	12	10	-9	2	.
Cc1ccc(-n2ncc(C(=O)Nc3cc(Cl)ccc3Cl)c2C2CCNCC2)cc1	10	-10	-17	40	0	5	.
COc1ccc(-n2cc(-c3ccccc3)c3c(N4CCOCC4)ncnc32)cc1	24	61*	-100*	94*	22	9	68*
CC1CC(C)C(=O)C(C(CC2CC(=O)NC(=O)C2)OC(=O)CC(=O)c2ccccc2)C1 (stereo not drawn)	64	81*	-14	66*	27	55	83*
Cc1ccc(NC(=S)NC(=O)c2ccc(F)cc2)cc1S(=O)(=O)Nc1ccccc1Cl	-1	55*	-15	1	11	17	58*
CC(=O)NC(c1ccc([N+](=O)[O-])cc1)c1c(O)ccc2ccccc12 (stereo not drawn)	17	6	2	-1	23	1	.
CCOc1cccc(-c2c(C(=O)N/N=C(\C)c3ccccn3)nnn2-c2nonc2N)c1	94*	74*	-15	29	15	61*	64*
O=C1N[C@@H](c2ccccc2)COC(=O)[C@@H](Cc2ccc(F)cc2)CC/C=C/C[C@H]1CC(=O)N(CCO)Cc1ccccc1	-5	52*	-8	37	-11	-2	47*
